Rows were chosen to be rich in hits. Some 2.3% of all compounds tested hit in one or more screens of this group.
MBD2 DNA inh = inhibitors of human MBD2 binding to methylated oligonucleotide | TR-FRET | Q9UBB5 | inhibition, % at 4.4 µM | AID 686964 | 0.31% of 370,000 active; in the data active = inhibition above about 13%
PLC-beta3 inh = blocks human PLC-beta3 enzyme activity; inhibition, % at 12.2 µM; 0.18% of 370,000 active; Purified PLC-beta3, fluorogenic substrate, fluorescence; in the data active = inhibition above about 11%;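 also: 0% = median of compound wells on plate and 100% = full blocker control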
Target sequence (Q01970 whole entry, looked up): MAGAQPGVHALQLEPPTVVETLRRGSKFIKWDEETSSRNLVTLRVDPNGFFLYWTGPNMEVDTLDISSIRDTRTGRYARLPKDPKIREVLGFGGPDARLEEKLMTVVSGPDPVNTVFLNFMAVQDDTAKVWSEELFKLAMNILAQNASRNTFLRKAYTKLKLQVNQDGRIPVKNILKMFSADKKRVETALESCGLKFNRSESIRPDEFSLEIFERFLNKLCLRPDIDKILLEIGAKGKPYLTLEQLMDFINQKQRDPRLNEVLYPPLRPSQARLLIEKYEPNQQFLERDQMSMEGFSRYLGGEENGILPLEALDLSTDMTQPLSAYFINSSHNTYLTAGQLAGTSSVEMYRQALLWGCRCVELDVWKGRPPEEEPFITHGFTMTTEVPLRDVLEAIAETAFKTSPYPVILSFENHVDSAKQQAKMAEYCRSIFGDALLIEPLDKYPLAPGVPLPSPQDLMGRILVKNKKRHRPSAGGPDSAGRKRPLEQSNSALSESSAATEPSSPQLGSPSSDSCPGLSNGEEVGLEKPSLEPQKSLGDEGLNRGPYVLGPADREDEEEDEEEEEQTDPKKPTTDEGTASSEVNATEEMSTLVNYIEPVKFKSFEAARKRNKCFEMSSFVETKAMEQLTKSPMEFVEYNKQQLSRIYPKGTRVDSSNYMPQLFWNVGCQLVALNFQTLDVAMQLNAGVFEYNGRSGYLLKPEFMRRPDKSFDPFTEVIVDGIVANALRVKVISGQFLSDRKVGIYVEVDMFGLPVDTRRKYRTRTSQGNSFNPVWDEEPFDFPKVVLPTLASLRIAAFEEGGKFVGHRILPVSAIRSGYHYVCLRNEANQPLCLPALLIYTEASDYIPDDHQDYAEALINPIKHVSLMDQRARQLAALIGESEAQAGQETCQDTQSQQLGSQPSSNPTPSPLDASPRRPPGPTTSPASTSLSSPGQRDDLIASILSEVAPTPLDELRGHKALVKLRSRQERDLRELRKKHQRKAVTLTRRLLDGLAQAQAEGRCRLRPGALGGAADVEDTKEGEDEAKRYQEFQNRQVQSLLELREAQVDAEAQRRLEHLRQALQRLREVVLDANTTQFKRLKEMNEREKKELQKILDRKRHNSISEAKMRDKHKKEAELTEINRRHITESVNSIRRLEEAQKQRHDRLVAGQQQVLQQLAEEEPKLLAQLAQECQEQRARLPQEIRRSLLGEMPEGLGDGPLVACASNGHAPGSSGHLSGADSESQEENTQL
LEDGF integ inh = blocks HIV-1 LEDGF/p75-dependent DNA integration. inhibition, % at 3.7 µM. TR-FRET IN-LEDGF/p75 DNA integration, Eu/Cy5. 0.64% of 370,000 active;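 active = inhibition above the screen-wide mean plus 3 SD, cut at about 13% in these data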;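 also: signal is the Cy5 over europium emission ratio at 671 and 618 nm; 0% = plate median of compound wells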
UHRF1 binding = blocks human UHRF1 binding to methylated DNA. AID 687016. UHRF1 binding to methylated oligo, TR-FRET. 0.75% of 370,000 active. inhibition, % at 4.4 µM;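 also: UHRF1 SRA domain binding a hemimethylated CpG hairpin DNA probe; 0% = median of test compound wells and 100% = reference inhibitor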
PLC-gamma1 inh = PLC-gamma1 (human) inhibition, primary screen; purified PLC-gamma1, fluorogenic substrate, fluorescence; 0.84% of 370,000 active; inhibition, % at 12.2 µM; AID 720700; P19174; in the data active = inhibition above about 9.5%
UHRF1 DNA bind = counter-screen for MBD2 inhibitors: human UHRF1 methylated DNA binding inhibitors; inhibition, % at 4.4 µM; UHRF1 binding to methylated oligonucleotide, TR-FRET; 25% of 1,000 active; shares compounds with MBD2 DNA inh;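 also: UHRF1 SRA domain binding a labeled hemimethylated CpG hairpin DNA; 0% = vehicle only and 100% = reference inhibitor with vehicle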
MBD2 confirm = MBD2-DBD methyl-DNA binding inhibition, TR-FRET confirmation; shares compounds with MBD2 DNA inh; TR-FRET MBD2-DBD binding to methylated oligonucleotide; inhibition, % at 4.4 µM; 26% of 1,000 active; AID 720531; in the data active = inhibition above about 14%
An asterisk follows results filed as active. Rule as the data show it, unless noted: active = inhibition above about 21%; inactive = the rest.

`O=C(C1=C(O)C(=O)N(CCN2CCOCC2)C1c1ccc(Cl)cc1)c1cc2ccccc2o1` (configuration not stated) gave MBD2 DNA inh 15.8*, PLC-beta3 inh -19.1, LEDGF integ inh 0.6, UHRF1 binding -2.4, PLC-gamma1 inh -11.9, UHRF1 DNA bind 5.7 and MBD2 confirm -1.5.
`O=C1OCC(c2ccccc2)=C1c1ccccc1` gave MBD2 DNA inh 22.4*, PLC-beta3 inh -9.8, LEDGF integ inh 3.5, UHRF1 binding 21.5*, PLC-gamma1 inh -3.3, UHRF1 DNA bind 36.3* and MBD2 confirm 38.3*.
Screening CCCCOCCCNC(=O)C[C@H]1C(=O)N(Cc2ccc(OC)cc2)C2=CCCCC[C@@]21C(=O)OC returned MBD2 DNA inh 0.7, PLC-beta3 inh -4.6, LEDGF integ inh 0.8, UHRF1 binding -0.6 and PLC-gamma1 inh -0.9.
`CC(C)(C)n1nnnc1C(c1ccc(C(F)(F)F)cc1)N(Cc1ccc(F)cc1)Cc1ccco1` (configuration not stated) gave MBD2 DNA inh 17.5*, PLC-beta3 inh -1.1, LEDGF integ inh -0.3, UHRF1 binding 4.4, PLC-gamma1 inh -1.2, UHRF1 DNA bind 8.8 and MBD2 confirm 0.6.
COc1ccc(N2CC(C(=O)OCC(=O)Nc3cc(C)on3)CC2=O)cc1 (configuration not stated) was read as MBD2 DNA inh 19.6*, PLC-beta3 inh -2.4, LEDGF integ inh 3.0, UHRF1 binding 41.1*, PLC-gamma1 inh -0.2, UHRF1 DNA bind 9.7 and MBD2 confirm 2.5.
`O=C(Nc1ccc(C(F)(F)F)cc1)OC1CC2CC1[C@H]1CCCCN1C2` (some centres not stated) gave MBD2 DNA inh -0.5, PLC-beta3 inh -0.5, LEDGF integ inh 3.0, UHRF1 binding -2.4 and PLC-gamma1 inh -0.9.
For Cc1ccc(OCC(=O)NNC(=O)C2CCCO2)c(C)c1 (configuration not stated) the results were MBD2 DNA inh 18.4*, PLC-beta3 inh -6.9, LEDGF integ inh -0.6, UHRF1 binding 2.5, PLC-gamma1 inh 2.7, UHRF1 DNA bind 8.2 and MBD2 confirm 1.4.
O=C(N[C@H]1CC[C@@H]2SC[C@@H](C(=O)O)N2C1=O)OCC1c2ccccc2-c2ccccc21 was read as MBD2 DNA inh -4.7, PLC-beta3 inh 5.5, LEDGF integ inh 5.8, UHRF1 binding -2.5 and PLC-gamma1 inh 3.9.
For CO/N=C/c1ccc(Sc2ccc(C)cc2)c([N+](=O)[O-])c1 the results were MBD2 DNA inh -0.8, PLC-beta3 inh 3.4, LEDGF integ inh -1.0, UHRF1 binding 1.5 and PLC-gamma1 inh 4.7.
For O=C(COC(=O)Cc1cccc(C(F)(F)F)c1)NCc1ccco1 the results were MBD2 DNA inh 17.0*, PLC-beta3 inh -12.4, LEDGF integ inh 10.8, UHRF1 binding 35.4*, PLC-gamma1 inh -5.8, UHRF1 DNA bind 21.1* and MBD2 confirm 6.4.
Screening O=C(COC(=O)c1ccc(O)cc1O)NC1CCCCCC1 returned MBD2 DNA inh 19.5*, PLC-beta3 inh -3.9, LEDGF integ inh -2.3, UHRF1 binding -0.6, PLC-gamma1 inh -0.2, UHRF1 DNA bind 5.1 and MBD2 confirm 3.4.
Screening O=[N+]([O-])c1cc([N+](=O)[O-])c(Oc2cccc3ccccc23)cc1NN1CCCCC1 returned MBD2 DNA inh -1.9, PLC-beta3 inh 2.1, LEDGF integ inh 2.5, UHRF1 binding 5.4 and PLC-gamma1 inh 6.4.
O=C1CCC[C@H]2C[C@H](NCc3cccs3)CC[C@]23CCCN13 was read as MBD2 DNA inh -7.3, PLC-beta3 inh 1.8, LEDGF integ inh 0.5, UHRF1 binding -5.0 and PLC-gamma1 inh 2.0.
For CCOC(=O)c1[nH]ncc1CN1CCCC(C(=O)c2cccc3ccccc23)C1 (configuration not stated) the results were MBD2 DNA inh 14.3*, PLC-beta3 inh -5.4, LEDGF integ inh -4.6, UHRF1 binding 23.6*, PLC-gamma1 inh 4.6, UHRF1 DNA bind 6.1 and MBD2 confirm 1.3.
Screening O=S1(=O)c2c(cccc2N2CCSCC2)Oc2ccccc2CN1Cc1cn(Cc2ccc(C(F)(F)F)cc2)nn1 returned MBD2 DNA inh -6.5, PLC-beta3 inh -10.3, LEDGF integ inh 3.3, UHRF1 binding 0.2 and PLC-gamma1 inh -10.4.
`Cc1cc(F)cc(-c2cc(C(=O)NCc3ccccc3)[nH]n2)c1` gave MBD2 DNA inh 7.1, PLC-beta3 inh -0.1, LEDGF integ inh 0.7, UHRF1 binding 0.9 and PLC-gamma1 inh 0.8.
Cc1cc(C)n2nc(-c3ccccc3)cc2n1 was read as MBD2 DNA inh 2.8, PLC-beta3 inh -58.7, LEDGF integ inh -1.7, UHRF1 binding -2.8 and PLC-gamma1 inh -50.8.
O=C(OCc1cc(=O)n2c(n1)sc1ccccc12)c1cccc(O)c1 was read as MBD2 DNA inh 13.4*, PLC-beta3 inh -13.0, LEDGF integ inh 2.9, UHRF1 binding 15.5, PLC-gamma1 inh -6.9, UHRF1 DNA bind 21.0* and MBD2 confirm 17.9*.
Screening O=C(Nc1ccc(OC(F)(F)F)cc1)Nc1c(-c2ccc(C(F)(F)F)cc2)nc2ncccn12 returned MBD2 DNA inh -2.9, PLC-beta3 inh -10.8, LEDGF integ inh 4.2, UHRF1 binding -0.6 and PLC-gamma1 inh -4.7.
Screening C=CCc1cccc(C=NNC(=O)c2ccco2)c1O returned MBD2 DNA inh 1.3, PLC-beta3 inh -59.1, LEDGF integ inh -7.1, UHRF1 binding -1.2 and PLC-gamma1 inh -41.3.
Screening CN1C(=O)c2cc(NC(=O)c3ccc(F)cc3)ccc2OC[C@H]2O[C@H](CC(=O)NC3CCC3)CC[C@H]21 returned MBD2 DNA inh -3.5, PLC-beta3 inh 2.2, LEDGF integ inh -1.8, UHRF1 binding -0.2 and PLC-gamma1 inh -1.1.
`CCSc1nc(O)c(Cc2ccccc2)c(=O)[nH]1` gave MBD2 DNA inh 13.2*, PLC-beta3 inh 4.8, LEDGF integ inh -0.7, UHRF1 binding 13.9, PLC-gamma1 inh 1.2, UHRF1 DNA bind 4.0 and MBD2 confirm 6.3.
`Cc1nccn1-c1ccc(C=O)cc1` gave MBD2 DNA inh 40.5*, PLC-beta3 inh -1.0, LEDGF integ inh 2.0, UHRF1 binding 2.5, PLC-gamma1 inh 2.5, UHRF1 DNA bind -0.3 and MBD2 confirm 3.2.
CCc1nnc(NC(=O)CSc2nnc(CNC(=O)c3ccccc3)o2)s1 was read as MBD2 DNA inh 21.8*, PLC-beta3 inh 1.3, LEDGF integ inh -0.8, UHRF1 binding 0.7, PLC-gamma1 inh 0.1, UHRF1 DNA bind 8.8 and MBD2 confirm 3.6.
`COc1ccc(C=O)c(OCc2cn(CC(=O)c3ccc(O)cc3)nn2)c1` gave MBD2 DNA inh 13.8*, PLC-beta3 inh 0.8, LEDGF integ inh 3.1, UHRF1 binding 23.5*, PLC-gamma1 inh 2.5, UHRF1 DNA bind 12.2 and MBD2 confirm 8.0.
O=C(O)CCCCC1CCSS1 (configuration not stated) was read as MBD2 DNA inh 22.4*, PLC-beta3 inh 0.6, LEDGF integ inh 0.7, UHRF1 binding 48.1*, PLC-gamma1 inh 5.2, UHRF1 DNA bind 36.4* and MBD2 confirm 15.8*.

Compound activity deposited in PubChem by The Scripps Research Institute Molecular Screening Center.
